From PubChem BioAssay (NCATS)
Results filed as inconclusive are left out. The source made the active and inactive calls. Unless noted, calls come from the whole dose curve; as a rule, active = well fitted curve in the direction sought with a large enough effect; inconclusive = small, poorly fitted or top-dose-only effect, or another doubt; inactive = no such curve, though single readings can be large; an effect the other way counts as inactive or inconclusive.

How the values were obtained:
[1] = Validation of Assay for Modulators of Lamin A Splicing (AID 1459; active = well fitted curve in the direction sought with a large enough effect in the signal ratio; the % refers to the signal ratio;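 note: cells exposed to compound for two days before reading; 0% is about no effect; ratio rise marks activators and ratio drop marks inhibitors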)
Method in brief: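 Splicing correction read as GFP (500-530 nm) over DsRed2 (575-640 nm) object intensity after 48 h compound exposure of reporter HeLa S3 clones (600 cells/well, 2% FBS medium); ancitabine and cycloheximide titrations, 0.5% DMSO as vehicle.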

[2] = molecular target: DNA repair nuclease/redox regulator APEX1 (Homo sapiens) (UniProt P27695); test: qHTS Validation Assay for Inhibitors of the Human Apurinic/apyrimidinic Endonuclease 1 (APE1) (AID 1705;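 note: TAMRA fluorescence gain over two minutes as APE1 cuts a quenched THF abasic duplex; % is set by controls: 0 for no effect and ±100 for the full control effect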)
Method in brief: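 Activity read as rising fluorescence (598 nm emission, 525 nm excitation) from incision of a TAMRA/BHQ-2 duplex carrying a THF abasic site (50 nM). Compound and enzyme sat 15 min at RT before substrate start; signal change between first and third 60-s reads.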

[3] = Counterscreen for APE1 Inhibitors: Fluorescent Dye Displacement Validation Assay (AID 1707);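 note: plate controls were ThO with dsDNA and no compound for no effect and ThO without dsDNA for full effect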
Method in brief: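 Endpoint fluorescence read at 480 nm excitation / 540 nm emission; DNA-binding compounds lower signal by displacing 250 nM Thiazole Orange from 50 nM dsDNA containing a tetrahydrofuran abasic site, Tris-HCl pH7.5 buffer with NaCl and MgCl2.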

[4] = molecular target: Endonuclease 4 (Escherichia coli (strain K12)) (UniProt P0A6C1); test: Counterscreen for APE1 Inhibitors: qHTS Validation Assay for Inhibitors of Endonuclease IV (AID 1708); note: % is set by controls: 0 for no effect and ±100 for the full control effect
Method in brief: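 Incision of a double-stranded 50 nM TAMRA/BHQ-2 abasic substrate was followed kinetically (525/598 nm, reads every 60 s) after 15 min enzyme–compound preincubation with 2 nM EndoIV in pH 7.5 Tris buffer with MgCl2, DTT and Tween-20; concentration-response format.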

[5] = qHTS for differential inhibitors of proliferation of Plasmodium falciparum line 7G8 (AID 1815);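 note: parasite growth measured after three days of incubation; plate controls were vehicle wells for no effect and reference inhibitor wells for full effect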
[6] = qHTS for differential inhibitors of proliferation of Plasmodium falciparum line GB4 (AID 1816); conditions: Potency: Plasmodium falciparum GB4 proliferation inhibition;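 note: 0% = vehicle DMSO and -100% = reference inhibitor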
[7] = qHTS for differential inhibitors of proliferation of Plasmodium falciparum line 3D7 (AID 1876);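 note: parasite growth measured after three days of culture; 0% = vehicle wells and -100% = reference inhibitor wells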
[8] = qHTS for differential inhibitors of proliferation of Plasmodium falciparum line D10 (AID 1877);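 note: parasites grown with compound for 72 h before DNA staining; plate controls were vehicle wells for no effect and reference inhibitor wells for full effect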
[9] = qHTS for differential inhibitors of proliferation of Plasmodium falciparum line Dd2 (AID 1882); conditions: Potency: Plasmodium falciparum Dd2 proliferation inhibition;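 note: plate controls were DMSO vehicle for no effect and 0.29 µM artemisinin for full effect; nearly all actives have a fitted effect of over 65% in size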
Method in brief: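 SYBR Green DNA fluorescence (ex 485, em 535 nm) after overnight lysis quantifies parasite growth; compound exposure lasted 72 h at 37 C on infected red cells at 2.5% hematocrit, 0.3% parasitemia (final). Artemisinin 0.29 uM and vehicle wells define normalization.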

[10] = qHTS for differential inhibitors of proliferation of Plasmodium falciparum line HB3 (AID 1886); conditions: Potency: Plasmodium falciparum HB3 proliferation inhibition;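 note: parasites grown with compound for 72 h before SYBR Green readout; plate controls were vehicle for no effect and reference inhibitor for full effect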
[11] = qHTS Assay for Modulators of Human Peripheral Myelin Protein 22 (PMP22) Expression/Activity (AID 1967; active = well fitted curve in the direction sought with a large enough effect in the signal ratio; the % refers to the signal ratio;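 note: 0% = untreated cells and 100% end not stated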)
Method in brief: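 Readout is the corrected green/red luminescence ratio after 24 h compound exposure, normalised to untreated cells (0%). Engineered MSC80 mouse Schwann cells express green luciferase from the mouse Pmp22 promoter and red luciferase from EF-alpha as internal control.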

[12] = molecular target: Ferritin light chain (Equus caballus) (UniProt P02791); test: qHTS Validation Assay for Identification of Novel General Anesthetics (AID 2323); note: % is set by controls: 0 for no effect and ±100 for the full control effect
Method in brief: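 Competitive displacement of the profluorescent anesthetic 1-AMA (50% saturated, PBS) from 10 uM apoferritin, 10 min, room temperature. Activity is normalized 380/535 nm fluorescence; concentration-response fitted with a four-parameter Hill equation.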

[13] = molecular target: ATP-dependent DNA helicase Q1 (Homo sapiens) (UniProt P46063); test: qHTS Validation Assay for Inhibitors of RecQ-Like Dna Helicase 1 (RECQ1) (AID 2353);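 note: plate controls were DMSO vehicle for no effect and enzyme-free control for full effect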
Method in brief: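 RECQ1T1 50 nM; forked duplex (20 bp + 30-nt ss tails) 200 nM, ATP 2 mM final; pH 8.0, 2 mM MgCl2, 2.5 ug/ml poly(dI-dC); 15 min compound preincubation; discontinuous kinetic read over 2 h at RT.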

[14] = Validation screen for small molecules that induce DNA re-replication in MCF 10A normal breast cells (AID 463097); note: 0% is about no effect; nearly all actives have a fitted effect of over 60% in size
Method in brief: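 Read-out is Hoechst total nuclear intensity by fluorescence scanning imager, flagging increased high-DNA-content nuclei. Compounds were incubated with MCF 10A cells for 48 hr (37 C, 5% CO2) before 40 min staining.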

[15] = Quantitative high throughput screen for delayed death inhibitors of the malarial parasite plastid, 96 hour incubation (AID 488745);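 note: luciferase-expressing P. falciparum in erythrocytes at 2% hematocrit and 0.1% parasitemia; % is set by controls: 0 for no effect and ±100 for the full control effect; nearly all actives have a fitted effect of over 70% in size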
Method in brief: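 Readout is firefly luciferase luminescence from an integrated reporter in P. falciparum; lower signal marks inhibited growth. Cultures at 2% hematocrit and 0.1% parasitemia were treated with compound across two generations (96 h, 37 C, 5% CO2).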

[16] = Quantitative high throughput screen for delayed death inhibitors of the malarial parasite plastid, 48 hour incubation (AID 488752); note: % is set by controls: 0 for no effect and ±100 for the full control effect; nearly all actives have a fitted effect of over 65% in size
Method in brief: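 First, compound was pinned into RPMI 1640 medium containing 0.5% Albumax. Next, reporter-parasite-infected erythrocytes were added to 2% hematocrit and 0.1% parasitemia. After 48 h at 37 C under 5% CO2, luciferase detection reagent was added and luminescence read.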

[17] = molecular target: M-phase phosphoprotein 8 (Homo sapiens) (UniProt Q99549); test: qHTS Validation Assay for Inhibitors for MPP8 Chromodomain Interactions with Methylated Histone Tails (AID 488949);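 note: AlphaScreen signal from MPP8 chromodomain bound to biotinylated H3K9me3 peptide; top concentration of the series differs between compounds; % is set by controls: 0 for no effect and ±100 for the full control effect; nearly all actives have a fitted effect of over 55% in size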
Method in brief: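 AlphaScreen proximity signal from streptavidin donor and Ni-chelate acceptor beads (10 ug/mL each) reported binding of MPP8 to trimethyl-K9 H3(1-18) peptide, both at 50 nM. The complex formed 30 min before a 30 min compound exposure at room temperature, in PBS pH 7.4.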

[18] = molecular target: Thyrotropin receptor (Homo sapiens) (UniProt P16473); test: qHTS Assay for Antagonists of the Thyroid Stimulating Hormone Receptor (AID 488980); note: 0% is about no effect
Method in brief: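 Inhibition of cAMP raised by EC80 TSH (4 nM final) was read by HTRF, with lysate cAMP competing against cAMP-d2 for cryptate antibody after 30 min at room temperature. The cells were transfected HEK293 held in phosphodiesterase inhibitor RO 20-1724 at 70 uM.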

[19] = molecular target: ATP-dependent 6-phosphofructokinase (Trypanosoma brucei brucei) (UniProt O15648); test: qHTS Assay to Find Inhibitors of T. brucei phosphofructokinase: hit validation (AID 492961);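 note: luminescence reports ADP formed as PFK phosphorylates fructose-6-phosphate with ATP; % is set by controls: 0 for no effect and ±100 for the full control effect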
Method in brief: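 Measures ADP output of PFK (1.25 nM) at 0.1 mM ATP, 0.5 mM F6P, pH 8.0 TEA buffer with 5 mM MgCl2. No-enzyme wells define full inhibition; uninhibited enzyme wells define zero.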

[20] = molecular target: Galactokinase (Homo sapiens) (UniProt P51570); test: qHTS Validation Assay for Inhibitors of Human Galactokinase (GALK) (AID 493189); note: 0% is about no effect
Method in brief: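 Inhibition was measured as remaining ATP, detected by luciferase luminescence after a 1 h room-temperature reaction. Final conditions: 5 nM GALK, 100 uM galactose, 35 uM ATP, pH 8.0 HEPES buffer.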

[21] = Validation screen for small molecules that induce DNA re-replication in SW480 colon adenocarcinoma cells (AID 504364); note: 0% is about no effect
Method in brief: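 Image-based qHTS: compounds were incubated with SW480 cells for 48 hr, nuclei stained with Hoechst, and per-nucleus fluorescence intensity scanned to flag cells with excess DNA content.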

[22] = molecular target: Ubiquitin carboxyl-terminal hydrolase 1 (Homo sapiens) (UniProt O94782); test: Inhibitors of USP1/UAF1: Pilot qHTS (AID 504865);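 note: rhodamine fluorescence freed from ubiquitin-rhodamine substrate followed over time; top concentration of the series differs between compounds; % is set by controls: 0 for no effect and ±100 for the full control effect; nearly all actives have a fitted effect of over 35% in size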
Method in brief: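 Deubiquitinase activity followed as kinetic rhodamine fluorescence release from 150 nM Ub-Rho. 1 nM USP1/UAF1 with compound, after 15 min room-temperature preincubation, in HEPES pH 7.8 buffer containing TCEP, EDTA, BSA and Tween-20.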

[23] = molecular target: Luciferin 4-monooxygenase (Photinus pyralis) (UniProt P08659); test: Biochemical firefly luciferase enzyme assay for NPC (AID 624030);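 note: purified P. pyralis luciferase at 10 nM with luciferin and ATP substrate; 0% = DMSO and -100% = full luciferase inhibition by PTC124 control; nearly all actives have a fitted effect of over 70% in size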
Method in brief: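 Direct inhibition of firefly luciferase enzyme (10 nM final, 50 mM Tris Acetate) assessed by luminescence within 5 minutes. Percent activity scaled between DMSO and PTC124 positive control, with concentration-effect curves classified by fit quality and response.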

[24] = S16 Schwann cell viability assay (CellTiter-Glo assay) (AID 624031);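 note: native untransfected S16 rat Schwann cells; cellular ATP luminescence as a viability measure; plate controls were DMSO-treated cells for no effect and cell-free wells for full effect; nearly all actives have a fitted effect of over 70% in size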
Method in brief: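 Concentration-effect curves come from CellTiter-Glo luminescence of S16 rat Schwann cells after 24 h compound exposure. Each reading was normalized to DMSO wells (0%) and wells without cells, and curves were ranked by r2 and response magnitude.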

[25] = S16 Schwann cell PMP22 intronic element firefly luciferase assay (AID 624032);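 note: plate controls were DMSO for no effect and PTC124 positive control mean for full effect; nearly all actives have a fitted effect of over 30% in size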
Method in brief: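 Luciferase reporter of PMP22 intronic-element expression in stably transfected S16 rat Schwann cells, read by ONE-Glo luminescence after 24 h compound exposure at 37 C. Activity scaled between DMSO (0%) and positive-control PTC124; concentration-effect curves quality-classified.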

[26] = S16 Schwann cell PMP22 intronic element beta-lactamase assay (AID 624044; calls by dose curve;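 note: 0% = DMSO and -100% = potassium clavulanate positive control; nearly all actives have a fitted effect of over 15% in size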)
Method in brief: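 Beta-lactamase reporter under a PMP22 intronic regulatory element in stable S16 rat Schwann cells; 24 h compound exposure. 460 nm blue signal normalized between DMSO (0%) and potassium clavulanate, with 535 nm FRET tracking viability; curves classed by r2 and response.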

[27] = qHTS profiling for inhibitors of Plasmodium falciparum proliferation (AID 504749);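 note: 0% = DMSO vehicle and full inhibition = artemisinin control; nearly all actives have a fitted effect of over 60% in size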; conditions: P. falciparum in erythrocytes, SYBR Green DNA, 72 h, at 28.7 µM (top of the series)
Method in brief: (§1)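 SYBR Green fluorescence of parasite DNA, read after lysis and overnight dark incubation, measured growth over 72 h in erythrocyte culture at 0.3% parasitemia and 2.5% hematocrit. Data normalised to DMSO and 0.29 uM artemisinin, with plate-drift correction.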

3D7 = test: as above; conditions: P. falciparum in erythrocytes, SYBR Green DNA, 72 h; series mostly up to 28.7 µM
Method in brief: as §1

7G8 = test: as above; conditions: P. falciparum in erythrocytes, SYBR Green DNA, 72 h; series mostly up to 28.7 µM
Method in brief: as §1

AA1029 = test: as above; conditions: P. falciparum in erythrocytes, SYBR Green DNA, 72 h; series mostly up to 28.7 µM
Method in brief: as §1

AS120 = test: as above; conditions: P. falciparum in erythrocytes, SYBR Green DNA, 72 h; series mostly up to 28.7 µM
Method in brief: as §1

ATS189 = test: as above; conditions: P. falciparum in erythrocytes, SYBR Green DNA, 72 h; series mostly up to 28.7 µM
Method in brief: as §1

ATS95 = test: as above; conditions: P. falciparum in erythrocytes, SYBR Green DNA, 72 h; series mostly up to 28.7 µM
Method in brief: as §1

C2A = test: as above; conditions: P. falciparum in erythrocytes, SYBR Green DNA, 72 h; series mostly up to 28.7 µM
Method in brief: as §1

CP185 = test: as above; conditions: P. falciparum in erythrocytes, SYBR Green DNA, 72 h; series mostly up to 28.7 µM
Method in brief: as §1

CP191 = test: as above; conditions: P. falciparum in erythrocytes, SYBR Green DNA, 72 h; series mostly up to 28.7 µM
Method in brief: as §1

CP192 = test: as above; conditions: P. falciparum in erythrocytes, SYBR Green DNA, 72 h; series mostly up to 28.7 µM
Method in brief: as §1

CP194 = test: as above; conditions: P. falciparum in erythrocytes, SYBR Green DNA, 72 h; series mostly up to 28.7 µM
Method in brief: as §1

CP201 = test: as above; conditions: P. falciparum in erythrocytes, SYBR Green DNA, 72 h; series mostly up to 28.7 µM
Method in brief: as §1

Sequence of ATP-dependent 6-phosphofructokinase (Trypanosoma brucei brucei) (O15648 whole entry, looked up): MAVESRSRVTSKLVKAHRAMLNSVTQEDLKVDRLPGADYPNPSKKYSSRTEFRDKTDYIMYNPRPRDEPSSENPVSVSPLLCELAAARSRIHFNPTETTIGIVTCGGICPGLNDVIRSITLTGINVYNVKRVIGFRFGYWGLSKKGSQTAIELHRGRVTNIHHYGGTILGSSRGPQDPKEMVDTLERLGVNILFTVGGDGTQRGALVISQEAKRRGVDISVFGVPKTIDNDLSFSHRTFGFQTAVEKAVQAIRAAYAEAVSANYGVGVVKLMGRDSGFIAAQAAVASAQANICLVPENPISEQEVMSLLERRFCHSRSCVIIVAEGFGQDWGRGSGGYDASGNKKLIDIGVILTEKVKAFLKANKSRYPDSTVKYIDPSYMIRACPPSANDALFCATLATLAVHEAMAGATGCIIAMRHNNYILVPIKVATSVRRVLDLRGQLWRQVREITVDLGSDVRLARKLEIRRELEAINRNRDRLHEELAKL
Sequence of Thyrotropin receptor (Homo sapiens) (P16473 whole entry, looked up): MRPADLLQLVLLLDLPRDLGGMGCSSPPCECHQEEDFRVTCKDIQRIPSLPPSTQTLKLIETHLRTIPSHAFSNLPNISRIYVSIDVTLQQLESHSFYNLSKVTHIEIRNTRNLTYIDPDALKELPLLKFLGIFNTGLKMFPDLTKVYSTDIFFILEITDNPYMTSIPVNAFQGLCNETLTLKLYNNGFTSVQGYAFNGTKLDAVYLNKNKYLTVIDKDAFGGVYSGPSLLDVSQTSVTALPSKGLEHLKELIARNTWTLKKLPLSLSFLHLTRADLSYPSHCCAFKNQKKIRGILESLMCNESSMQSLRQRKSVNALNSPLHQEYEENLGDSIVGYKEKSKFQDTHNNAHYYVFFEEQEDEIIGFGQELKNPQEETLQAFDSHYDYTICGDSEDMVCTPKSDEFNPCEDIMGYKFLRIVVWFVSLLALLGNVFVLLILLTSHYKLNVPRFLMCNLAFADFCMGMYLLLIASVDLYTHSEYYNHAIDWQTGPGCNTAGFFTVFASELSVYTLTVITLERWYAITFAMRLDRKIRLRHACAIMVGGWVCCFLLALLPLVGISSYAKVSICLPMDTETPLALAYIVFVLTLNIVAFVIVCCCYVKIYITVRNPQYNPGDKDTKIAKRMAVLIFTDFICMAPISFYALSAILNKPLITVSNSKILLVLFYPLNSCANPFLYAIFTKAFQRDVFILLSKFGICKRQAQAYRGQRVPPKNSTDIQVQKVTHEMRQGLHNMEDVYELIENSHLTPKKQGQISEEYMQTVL
Sequence of Ubiquitin carboxyl-terminal hydrolase 1 (Homo sapiens) (O94782 whole entry, looked up): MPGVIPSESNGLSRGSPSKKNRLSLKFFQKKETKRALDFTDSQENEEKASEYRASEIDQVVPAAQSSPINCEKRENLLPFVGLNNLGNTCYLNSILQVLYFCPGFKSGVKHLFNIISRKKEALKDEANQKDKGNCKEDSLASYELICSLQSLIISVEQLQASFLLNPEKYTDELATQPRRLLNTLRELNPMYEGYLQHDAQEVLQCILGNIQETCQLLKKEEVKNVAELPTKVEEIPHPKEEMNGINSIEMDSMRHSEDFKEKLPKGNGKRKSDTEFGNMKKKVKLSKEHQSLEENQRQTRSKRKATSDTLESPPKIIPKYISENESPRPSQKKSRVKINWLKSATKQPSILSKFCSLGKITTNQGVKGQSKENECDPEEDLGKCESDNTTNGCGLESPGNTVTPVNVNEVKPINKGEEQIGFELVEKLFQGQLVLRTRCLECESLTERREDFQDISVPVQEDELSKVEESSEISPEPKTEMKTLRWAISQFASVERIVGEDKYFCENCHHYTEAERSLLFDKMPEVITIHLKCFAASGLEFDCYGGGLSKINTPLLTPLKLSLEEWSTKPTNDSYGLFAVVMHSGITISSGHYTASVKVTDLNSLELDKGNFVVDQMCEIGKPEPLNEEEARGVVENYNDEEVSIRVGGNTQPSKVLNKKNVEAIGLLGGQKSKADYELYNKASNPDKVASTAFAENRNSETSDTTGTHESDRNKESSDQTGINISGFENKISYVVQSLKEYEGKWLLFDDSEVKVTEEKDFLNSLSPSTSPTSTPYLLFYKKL
Sequence of M-phase phosphoprotein 8 (Homo sapiens) (Q99549 whole entry, looked up): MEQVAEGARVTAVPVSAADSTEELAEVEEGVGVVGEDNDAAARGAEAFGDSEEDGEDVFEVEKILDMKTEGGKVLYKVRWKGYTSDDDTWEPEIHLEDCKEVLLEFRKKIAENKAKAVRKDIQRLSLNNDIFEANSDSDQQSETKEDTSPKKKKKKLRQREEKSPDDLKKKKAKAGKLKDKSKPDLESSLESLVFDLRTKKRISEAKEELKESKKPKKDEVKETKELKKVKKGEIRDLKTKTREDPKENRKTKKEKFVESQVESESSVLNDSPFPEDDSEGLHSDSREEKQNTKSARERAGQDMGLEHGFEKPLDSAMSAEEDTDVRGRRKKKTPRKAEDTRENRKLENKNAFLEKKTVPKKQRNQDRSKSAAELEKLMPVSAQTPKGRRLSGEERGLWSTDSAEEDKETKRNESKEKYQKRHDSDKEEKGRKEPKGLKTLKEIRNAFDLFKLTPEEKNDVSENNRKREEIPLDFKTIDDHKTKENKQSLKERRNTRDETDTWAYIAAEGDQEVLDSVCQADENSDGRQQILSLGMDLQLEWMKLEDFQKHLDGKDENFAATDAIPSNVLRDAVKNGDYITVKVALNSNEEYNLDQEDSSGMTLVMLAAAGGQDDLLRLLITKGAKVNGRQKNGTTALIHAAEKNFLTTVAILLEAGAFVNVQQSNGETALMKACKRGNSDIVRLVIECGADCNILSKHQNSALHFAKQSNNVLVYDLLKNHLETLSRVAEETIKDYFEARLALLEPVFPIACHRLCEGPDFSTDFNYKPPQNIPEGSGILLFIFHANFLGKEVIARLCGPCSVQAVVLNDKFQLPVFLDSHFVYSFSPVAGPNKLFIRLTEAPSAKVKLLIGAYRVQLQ
Sequence of Ferritin light chain (Equus caballus) (P02791 2-175 limits assumed): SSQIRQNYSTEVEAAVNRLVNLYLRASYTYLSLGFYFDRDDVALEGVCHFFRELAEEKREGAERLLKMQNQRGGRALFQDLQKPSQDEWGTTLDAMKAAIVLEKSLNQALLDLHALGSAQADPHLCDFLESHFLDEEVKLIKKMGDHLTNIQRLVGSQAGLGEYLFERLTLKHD
Sequence of ATP-dependent DNA helicase Q1 (Homo sapiens) (P46063 whole entry, looked up): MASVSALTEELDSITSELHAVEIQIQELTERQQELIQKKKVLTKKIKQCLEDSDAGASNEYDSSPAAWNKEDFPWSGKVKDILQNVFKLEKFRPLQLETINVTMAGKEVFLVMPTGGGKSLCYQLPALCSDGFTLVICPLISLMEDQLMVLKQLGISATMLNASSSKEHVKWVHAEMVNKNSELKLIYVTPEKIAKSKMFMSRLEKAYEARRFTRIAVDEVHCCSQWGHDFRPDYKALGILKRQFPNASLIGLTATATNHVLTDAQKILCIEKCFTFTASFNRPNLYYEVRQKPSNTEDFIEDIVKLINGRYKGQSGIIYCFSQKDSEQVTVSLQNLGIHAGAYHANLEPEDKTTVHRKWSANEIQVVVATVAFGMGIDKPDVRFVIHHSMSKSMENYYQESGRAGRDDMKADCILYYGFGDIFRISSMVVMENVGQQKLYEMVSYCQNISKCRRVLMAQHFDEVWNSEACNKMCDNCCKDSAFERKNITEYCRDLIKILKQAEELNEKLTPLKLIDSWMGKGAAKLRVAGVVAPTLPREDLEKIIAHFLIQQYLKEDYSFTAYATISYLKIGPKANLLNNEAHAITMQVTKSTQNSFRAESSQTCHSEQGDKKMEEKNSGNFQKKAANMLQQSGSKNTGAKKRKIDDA
Sequence of Luciferin 4-monooxygenase (Photinus pyralis) (P08659 whole entry, looked up): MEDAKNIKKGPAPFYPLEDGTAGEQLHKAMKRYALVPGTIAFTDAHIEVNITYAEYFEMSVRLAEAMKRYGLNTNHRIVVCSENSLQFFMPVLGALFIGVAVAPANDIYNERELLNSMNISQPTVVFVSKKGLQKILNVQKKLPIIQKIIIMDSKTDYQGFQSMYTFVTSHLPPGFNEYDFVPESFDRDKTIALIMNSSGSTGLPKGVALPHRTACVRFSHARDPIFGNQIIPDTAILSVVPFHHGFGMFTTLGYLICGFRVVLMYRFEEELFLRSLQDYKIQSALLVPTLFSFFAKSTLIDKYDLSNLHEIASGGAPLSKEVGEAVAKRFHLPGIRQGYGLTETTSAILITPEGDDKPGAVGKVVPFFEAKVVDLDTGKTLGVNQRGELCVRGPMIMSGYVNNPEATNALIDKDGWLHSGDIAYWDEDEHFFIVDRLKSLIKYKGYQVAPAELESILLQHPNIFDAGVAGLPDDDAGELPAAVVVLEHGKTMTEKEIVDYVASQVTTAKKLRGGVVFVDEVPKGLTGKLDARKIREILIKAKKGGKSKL
Sequence of DNA repair nuclease/redox regulator APEX1 (Homo sapiens) (P27695 whole entry, looked up): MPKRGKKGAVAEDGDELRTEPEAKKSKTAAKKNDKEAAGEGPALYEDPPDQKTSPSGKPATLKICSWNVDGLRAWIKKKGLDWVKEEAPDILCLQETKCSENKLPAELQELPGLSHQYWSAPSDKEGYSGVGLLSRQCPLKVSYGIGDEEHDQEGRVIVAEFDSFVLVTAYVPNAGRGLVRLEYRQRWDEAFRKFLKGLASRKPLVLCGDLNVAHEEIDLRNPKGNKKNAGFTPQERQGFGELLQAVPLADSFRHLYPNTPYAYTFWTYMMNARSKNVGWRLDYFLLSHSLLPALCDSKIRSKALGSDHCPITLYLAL
Sequence of Galactokinase (Homo sapiens) (P51570 whole entry, looked up): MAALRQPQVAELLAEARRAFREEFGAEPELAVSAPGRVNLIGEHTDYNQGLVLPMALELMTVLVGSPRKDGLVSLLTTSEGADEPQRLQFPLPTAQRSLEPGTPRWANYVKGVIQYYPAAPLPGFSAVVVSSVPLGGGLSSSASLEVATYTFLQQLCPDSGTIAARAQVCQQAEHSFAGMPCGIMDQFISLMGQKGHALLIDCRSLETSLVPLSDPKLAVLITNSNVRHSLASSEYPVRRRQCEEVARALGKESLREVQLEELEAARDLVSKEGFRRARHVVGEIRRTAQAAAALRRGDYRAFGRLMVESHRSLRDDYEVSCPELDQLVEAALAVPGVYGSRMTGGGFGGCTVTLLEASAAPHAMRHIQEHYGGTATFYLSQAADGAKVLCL

COc1ccc(CCNC[C@@H](O)c2ccc(O)cc2)cc1OC
inactive: outcome [1] | Potency [2] | Potency [3] | outcome [4] | Potency [5] | Potency [6] | Potency [7] | Potency [8] | Potency [9] | Potency [10] | outcome [11] | outcome [12] | Potency [13] | outcome [14] | Potency [15] | Potency [16] | Potency [17] | outcome [18] | outcome [19] | outcome [20] | outcome [21] | Potency [22] | Potency [23] | outcome [24] | Potency [25] | outcome [26] | activity, negative = inhibition ([27]; parasite line A) 10.4% | activity, negative = inhibition ([27]; parasite line B) 8.86% | Potency (3D7) | Potency (7G8) | Potency (AA1029) | Potency (AS120) | Potency (ATS189) | Potency (ATS95) | Potency (C2A) | Potency (CP185) | Potency (CP191) | Potency (CP192) | Potency (CP194) | Potency (CP201)
